Laboratory results: PubChem BioAssay (EPA / NIEHS)
Inconclusive results are not listed. Active and inactive are the calls of the source. The calls were made as follows, unless noted: active = hit-call score of the fitted dose curve at least 0.9, where 1 is the maximum; inactive = score below 0.9.

How the values were obtained:
[1] = ATG_NFI_CIS: Attagene CIS-FACTORIAL HepG2 Assay for human Nuclear Factor I (NFI) (AID 2282989); conditions: HepG2 cis-regulatory reporter, NFI response element transcription; actives raise or lower the signal
How it was run: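 Read-out: reporter mRNA via RT-PCR plus capillary electrophoresis with fluorescence detection. Transiently transfected HepG2 (endogenous TF activity on cis promoters), 24 h compound exposure; gain or loss of signal fitted against DMSO.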

[2] = biological target: Myc proto-oncogene protein (Homo sapiens) (UniProt P01106); assay: ATG_Myc_CIS: Attagene CIS-FACTORIAL HepG2 Assay for human Myelocytomatosis (Myc) Proto-Oncogene Transcription Factor (AID 2282990); conditions: HepG2, Attagene cis-reporter transcription factor activity; actives raise or lower the signal
Chain of Myc proto-oncogene protein (Homo sapiens) (P01106 whole entry, looked up): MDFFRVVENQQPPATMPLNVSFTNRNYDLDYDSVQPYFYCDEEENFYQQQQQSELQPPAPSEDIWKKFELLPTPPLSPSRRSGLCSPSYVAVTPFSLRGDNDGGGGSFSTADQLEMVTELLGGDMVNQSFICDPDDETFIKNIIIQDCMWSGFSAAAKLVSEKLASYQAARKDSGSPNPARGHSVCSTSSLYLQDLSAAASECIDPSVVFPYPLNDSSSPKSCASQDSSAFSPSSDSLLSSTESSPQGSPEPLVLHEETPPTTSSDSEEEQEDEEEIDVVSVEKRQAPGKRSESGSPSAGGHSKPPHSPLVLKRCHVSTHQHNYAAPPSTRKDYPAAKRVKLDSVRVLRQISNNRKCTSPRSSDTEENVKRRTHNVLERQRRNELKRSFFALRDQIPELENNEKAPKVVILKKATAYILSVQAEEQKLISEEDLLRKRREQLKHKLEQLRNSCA
How it was run: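 DMSO-normalised, bidirectionally fitted reporter mRNA signal. HepG2 cells transfected with cis reporter constructs, treated 24 h; transcripts detected by RT-PCR, 6-FAM primer extension and CE.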

[3] = ATG_NRF2_ARE_CIS: Attagene CIS-FACTORIAL HepG2 Assay for human Nuclear Factor Erythroid 2 Related Factor 2 (NFR2) response to Antioxidant Response Elements (ARE) (AID 2282992); conditions: HepG2 Attagene ARE/NRF2 reporter, transcription factor activity; actives raise or lower the signal;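 as to AC50: reporter mRNA level measured by RT-PCR and capillary electrophoresis fluorescence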
How it was run: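 Endogenous transcription factor activity in human liver HepG2 cells is tracked via a cis-element-driven reporter within a multiplexed set. mRNA induction is read by RT-PCR and capillary electrophoresis after 24 h, with DMSO as baseline.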

[4] = ATG_Oct_MLP_CIS: Attagene CIS-FACTORIAL HepG2 Assay for human Octamer-Binding Transcription Factor (Oct) (AID 2282993); conditions: HepG2 Attagene cis-factorial Oct reporter, mRNA; actives raise or lower the signal
How it was run: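 Read-out: reporter mRNA via RT-PCR plus capillary electrophoresis of 6-FAM-labelled fragments. Transiently transfected HepG2, 24 h exposure, endogenous TF activity on cis elements. Gain or loss of signal fitted relative to DMSO.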

[5] = biological target: human Peroxisome Proliferator-activated Receptor alpha (PPARa), PPARA (gene 5465) (UniProt Q07869); assay: ATG_PPARa_TRANS: Attagene TRANS-FACTORIAL HepG2 Assay for human Peroxisome Proliferator-activated Receptor alpha (PPARa) (AID 2283001; active = hit-call score of the fitted dose curve at least 0.9, where 1 is the maximum)
Chain of human Peroxisome Proliferator-activated Receptor alpha (PPARa), PPARA (gene 5465) (Q07869 whole entry, looked up, the tested form may be a part): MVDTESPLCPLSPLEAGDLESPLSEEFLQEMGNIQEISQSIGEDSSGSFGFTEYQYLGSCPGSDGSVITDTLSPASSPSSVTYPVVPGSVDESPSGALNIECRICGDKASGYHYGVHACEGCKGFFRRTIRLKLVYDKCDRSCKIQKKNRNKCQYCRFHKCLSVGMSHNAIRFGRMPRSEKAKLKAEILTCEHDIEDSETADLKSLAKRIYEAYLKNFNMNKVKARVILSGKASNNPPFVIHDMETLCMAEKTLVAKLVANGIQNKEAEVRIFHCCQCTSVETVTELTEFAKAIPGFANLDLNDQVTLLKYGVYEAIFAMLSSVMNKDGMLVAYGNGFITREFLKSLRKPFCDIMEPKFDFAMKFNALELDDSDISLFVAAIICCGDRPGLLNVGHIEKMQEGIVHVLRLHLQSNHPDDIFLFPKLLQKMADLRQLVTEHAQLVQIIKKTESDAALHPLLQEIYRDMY
How it was run: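 Exposure: 24 h, transiently transfected HepG2 cells. Endpoint: GAL4-UAS reporter mRNA, RT-PCR with capillary electrophoresis fluorescence. Baseline: DMSO; increases fitted.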

[6] = biological target: human Retinoic Acid Receptor beta (RARb), RARB (gene 5915) (UniProt P10826); assay: ATG_RARb_TRANS: Attagene TRANS-FACTORIAL HepG2 Assay for human Retinoic Acid Receptor beta (AID 2283004; active = hit-call score of the fitted dose curve at least 0.9, where 1 is the maximum)
Chain of human Retinoic Acid Receptor beta (RARb), RARB (gene 5915) (P10826 whole entry, looked up, the tested form may be a part): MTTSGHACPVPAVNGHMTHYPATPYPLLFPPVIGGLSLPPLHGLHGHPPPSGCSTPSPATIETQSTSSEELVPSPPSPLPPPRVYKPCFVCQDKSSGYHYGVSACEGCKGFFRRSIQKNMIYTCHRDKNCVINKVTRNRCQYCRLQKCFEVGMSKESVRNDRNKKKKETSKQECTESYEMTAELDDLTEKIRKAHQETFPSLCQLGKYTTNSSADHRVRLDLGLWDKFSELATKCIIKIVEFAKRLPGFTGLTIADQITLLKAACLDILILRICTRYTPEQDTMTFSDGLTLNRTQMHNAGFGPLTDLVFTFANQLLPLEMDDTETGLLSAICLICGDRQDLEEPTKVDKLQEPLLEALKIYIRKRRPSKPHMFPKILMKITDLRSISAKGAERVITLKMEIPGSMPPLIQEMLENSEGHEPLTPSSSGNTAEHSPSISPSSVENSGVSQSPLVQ
How it was run: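 Readout is reporter mRNA induction: RNA reverse-transcribed, PCR-amplified, FAM-labelled, HpaI-cut and resolved by capillary electrophoresis. Transiently transfected HepG2 cells carrying exogenous NR–Gal4 chimeras were dosed for 24 h; activity fitted upward relative to DMSO.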

[7] = biological target: Peroxisome proliferator-activated receptor gamma (Homo sapiens) (UniProt P37231); assay: ATG_PPARg_TRANS: Attagene TRANS-FACTORIAL HepG2 Assay for human Peroxisome Proliferator-activated Receptor-gamma (PPARg) (AID 2283007; active = hit-call score of the fitted dose curve at least 0.9, where 1 is the maximum)
Chain of Peroxisome proliferator-activated receptor gamma (Homo sapiens) (P37231 whole entry, looked up): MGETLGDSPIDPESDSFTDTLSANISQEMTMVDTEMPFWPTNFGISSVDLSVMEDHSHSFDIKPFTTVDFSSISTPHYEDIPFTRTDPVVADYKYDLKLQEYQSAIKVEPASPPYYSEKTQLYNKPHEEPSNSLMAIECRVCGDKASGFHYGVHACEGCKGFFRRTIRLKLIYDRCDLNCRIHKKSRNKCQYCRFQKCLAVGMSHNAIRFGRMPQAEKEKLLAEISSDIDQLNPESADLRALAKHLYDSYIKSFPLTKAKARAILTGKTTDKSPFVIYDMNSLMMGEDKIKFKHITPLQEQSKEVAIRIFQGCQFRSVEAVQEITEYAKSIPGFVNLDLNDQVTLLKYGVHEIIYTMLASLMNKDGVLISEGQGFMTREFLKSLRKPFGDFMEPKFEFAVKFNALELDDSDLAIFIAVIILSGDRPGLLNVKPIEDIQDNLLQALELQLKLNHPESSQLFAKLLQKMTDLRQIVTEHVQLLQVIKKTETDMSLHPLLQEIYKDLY
How it was run: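 Multiplexed reporter transcription units in HepG2, 24 h dosing, reporter transcripts quantified by fluorescent RT-PCR and capillary electrophoresis. Increase over DMSO scored.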

[8] = biological target: Nuclear receptor subfamily 1 group I member 2 (Homo sapiens) (UniProt O75469); assay: ATG_PXR_TRANS: Attagene TRANS-FACTORIAL HepG2 Assay for human Pregnane X Receptor (PXR) (AID 2283008; active = hit-call score of the fitted dose curve at least 0.9, where 1 is the maximum)
Chain of Nuclear receptor subfamily 1 group I member 2 (Homo sapiens) (O75469 whole entry, looked up, the tested form may be a part): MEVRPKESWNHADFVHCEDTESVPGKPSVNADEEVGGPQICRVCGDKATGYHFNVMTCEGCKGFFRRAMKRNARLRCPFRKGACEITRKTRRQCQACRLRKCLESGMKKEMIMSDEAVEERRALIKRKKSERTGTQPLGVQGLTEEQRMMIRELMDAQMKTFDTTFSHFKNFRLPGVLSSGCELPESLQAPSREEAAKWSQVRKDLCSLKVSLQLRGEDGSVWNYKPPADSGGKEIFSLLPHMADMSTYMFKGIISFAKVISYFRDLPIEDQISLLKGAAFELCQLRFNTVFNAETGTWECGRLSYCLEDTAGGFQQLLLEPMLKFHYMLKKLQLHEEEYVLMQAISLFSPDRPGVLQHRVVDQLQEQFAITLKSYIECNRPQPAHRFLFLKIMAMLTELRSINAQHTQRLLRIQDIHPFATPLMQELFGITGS
How it was run: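 HepG2 transfected (FuGene 6) with GAL4-UAS reporter units + PXR-Gal4 chimera; dosed 24 h. Total RNA → oligo(dT) RT → PCR → 6-FAM primer extension → HpaI cut → CE. Gain-of-signal vs DMSO.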

[9] = biological target: human Retinoic Acid Receptor gamma (RARg), RARG (gene 5916) (UniProt P13631); assay: ATG_RARg_TRANS: Attagene TRANS-FACTORIAL HepG2 Assay for human Retinoic Acid Receptor gamma (RARg) (AID 2283009; active = hit-call score of the fitted dose curve at least 0.9, where 1 is the maximum)
Chain of human Retinoic Acid Receptor gamma (RARg), RARG (gene 5916) (P13631 whole entry, looked up, the tested form may be a part): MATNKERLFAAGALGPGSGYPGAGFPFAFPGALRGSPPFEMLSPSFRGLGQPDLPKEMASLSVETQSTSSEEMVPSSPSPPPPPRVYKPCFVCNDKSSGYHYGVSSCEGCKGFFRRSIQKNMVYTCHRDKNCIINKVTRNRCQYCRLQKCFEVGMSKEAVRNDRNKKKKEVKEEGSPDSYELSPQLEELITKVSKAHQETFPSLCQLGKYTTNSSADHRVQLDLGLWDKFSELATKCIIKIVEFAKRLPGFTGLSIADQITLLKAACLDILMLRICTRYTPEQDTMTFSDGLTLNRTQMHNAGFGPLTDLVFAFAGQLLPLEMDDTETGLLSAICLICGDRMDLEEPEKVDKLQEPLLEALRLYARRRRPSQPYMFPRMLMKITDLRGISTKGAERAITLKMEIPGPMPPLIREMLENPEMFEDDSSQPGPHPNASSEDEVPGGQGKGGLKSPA
How it was run: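 Readout: reporter transcript levels via RT-PCR, 6-FAM primer-extension labelling, HpaI digestion and capillary electrophoresis. Cells: HepG2 carrying transfected RARg-GAL4 chimera plus UAS reporter set. Dosing 24 h; DMSO negative control.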

[10] = biological target: Retinoic acid receptor alpha (Homo sapiens) (UniProt P10276); assay: ATG_RARa_TRANS: Attagene TRANS-FACTORIAL HepG2 Assay for human Retinoic Acid Receptor alpha (RARa) (AID 2283005; active = hit-call score of the fitted dose curve at least 0.9, where 1 is the maximum)
Chain of Retinoic acid receptor alpha (Homo sapiens) (P10276 whole entry, looked up, the tested form may be a part): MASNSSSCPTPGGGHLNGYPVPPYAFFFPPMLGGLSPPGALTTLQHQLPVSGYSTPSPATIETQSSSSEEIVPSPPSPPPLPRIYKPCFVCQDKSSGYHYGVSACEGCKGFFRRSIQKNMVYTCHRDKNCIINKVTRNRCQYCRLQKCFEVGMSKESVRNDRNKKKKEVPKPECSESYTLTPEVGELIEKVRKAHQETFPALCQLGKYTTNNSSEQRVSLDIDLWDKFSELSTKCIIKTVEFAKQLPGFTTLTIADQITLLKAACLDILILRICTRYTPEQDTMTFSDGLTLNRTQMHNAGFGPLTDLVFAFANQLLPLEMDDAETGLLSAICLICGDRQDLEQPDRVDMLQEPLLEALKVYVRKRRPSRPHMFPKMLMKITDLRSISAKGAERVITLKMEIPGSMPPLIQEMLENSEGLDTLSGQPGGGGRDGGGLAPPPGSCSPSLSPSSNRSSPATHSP
How it was run: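 HepG2 cells transiently transfected with multiple reporter units expressing chimeric RARα-GAL4 fusion, with GAL4-UAS-driven reporters. After 24 h compound exposure, reporter mRNA induction quantified by RT-PCR and capillary electrophoresis with fluorescent labeling; gain-of-signal fitted relative to DMSO control.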

[11] = biological target: Cellular tumor antigen p53 (Homo sapiens) (UniProt P04637); assay: ATG_p53_CIS: Attagene CIS-FACTORIAL HepG2 Assay for human p53 Transcription Factor (AID 2282994); conditions: HepG2 p53 cis-element reporter, Attagene mRNA; actives raise or lower the signal
Chain of Cellular tumor antigen p53 (Homo sapiens) (P04637 whole entry, looked up, the tested form may be a part): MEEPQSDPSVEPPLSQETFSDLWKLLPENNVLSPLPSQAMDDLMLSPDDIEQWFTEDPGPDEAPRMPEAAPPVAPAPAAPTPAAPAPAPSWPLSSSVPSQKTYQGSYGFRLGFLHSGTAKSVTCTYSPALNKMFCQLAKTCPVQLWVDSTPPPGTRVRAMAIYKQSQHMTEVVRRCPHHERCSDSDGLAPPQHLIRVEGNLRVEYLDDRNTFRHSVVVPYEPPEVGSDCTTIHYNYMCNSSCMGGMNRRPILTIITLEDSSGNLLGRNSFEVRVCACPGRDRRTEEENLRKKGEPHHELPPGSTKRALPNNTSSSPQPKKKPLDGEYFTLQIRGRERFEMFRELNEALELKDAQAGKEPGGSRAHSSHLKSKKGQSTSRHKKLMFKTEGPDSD
How it was run: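 Steps: transfect HepG2 with multiplexed cis reporter constructs; dose chemicals 24 h; extract RNA, reverse-transcribe, PCR-amplify reporter sequences; FAM-label, HpaI-digest, resolve fragments by CE. Activity fitted both directions relative to DMSO.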

[12] = biological target: human Peroxisome Proliferator-activated Receptor delta (PPARd), PPARD (gene 5467) (UniProt Q03181); assay: ATG_PPARd_TRANS: Attagene TRANS-FACTORIAL HepG2 Assay for human Peroxisome Proliferator-activated Receptor delta (PPARd) (AID 2283002; active = hit-call score of the fitted dose curve at least 0.9, where 1 is the maximum)
Chain of human Peroxisome Proliferator-activated Receptor delta (PPARd), PPARD (gene 5467) (Q03181 whole entry, looked up, the tested form may be a part): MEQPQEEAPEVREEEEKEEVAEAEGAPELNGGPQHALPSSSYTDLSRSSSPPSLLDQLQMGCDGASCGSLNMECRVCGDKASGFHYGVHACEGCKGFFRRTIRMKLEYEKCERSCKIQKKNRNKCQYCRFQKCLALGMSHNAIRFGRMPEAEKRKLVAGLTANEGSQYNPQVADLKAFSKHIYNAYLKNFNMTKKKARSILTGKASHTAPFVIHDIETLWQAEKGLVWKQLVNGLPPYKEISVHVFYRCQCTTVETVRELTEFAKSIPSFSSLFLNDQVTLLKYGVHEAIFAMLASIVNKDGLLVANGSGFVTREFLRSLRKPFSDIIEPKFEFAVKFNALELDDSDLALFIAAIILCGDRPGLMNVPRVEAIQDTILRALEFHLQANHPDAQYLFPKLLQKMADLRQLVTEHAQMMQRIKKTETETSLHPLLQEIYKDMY
How it was run: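 Measured quantity: GAL4-UAS reporter transcript induction in HepG2 after 24 h chemical dosing, with NR-Gal4 chimeras supplied by transient transfection. Detection by RT-PCR and capillary electrophoresis; upward fit against DMSO.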

[13] = BSK_3C_TissueFactor: BioMAP Diversity Plus: 3C Assay for Tissue Factor Biomarker Activity (AID 2282997); conditions: BioMAP 3C HUVEC, tissue factor biomarker readout; actives raise or lower the signal
How it was run: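 HUVEC, 3C system, 24 h post-dose; Tissue Factor by ELISA; bidirectional fit vs DMSO baseline.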

[14] = BSK_3C_uPAR: BioMAP Diversity Plus: 3C Assay for Urokinase-type plasminogen activator receptor (uPAR) Biomarker Activity (AID 2282998); conditions: BioMAP 3C HUVEC, uPAR biomarker ELISA; actives raise or lower the signal
How it was run: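 HUVEC primary cells; 24 h post-dose; uPAR by ELISA; gain or loss of signal fitted bidirectionally vs DMSO baseline.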

[15] = BSK_3C_VCAM1: BioMAP Diversity Plus: 3C Assay for Vascular cell adhesion molecule 1 (VCAM1) Biomarker Activity (AID 2282999); conditions: BioMAP 3C HUVEC, VCAM1 ELISA, cytokine-stimulated; actives raise or lower the signal
How it was run: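 Vascular primary endothelium (human umbilical vein) was exposed to chemicals and assayed 24 h later. VCAM-1 levels came from ELISA, with DMSO serving as baseline for bidirectional fitting.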

[16] = BSK_4H_Eotaxin3: BioMAP Diversity Plus: 4H Assay for Eotaxin 3 Biomarker Activity (AID 2283000); conditions: primary human endothelial cells (HUVEC); actives raise or lower the signal
How it was run: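 Readout is Eotaxin-3 (CCL26) level by ELISA in primary human umbilical vein endothelial cells harvested 24 h after chemical exposure; activity fitted in both directions against DMSO control.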

[17] = read-out: Intercellular Adhesion Molecule 1 (ICAM1), ICAM1 (gene 3383); assay: BSK_3C_ICAM1: BioMAP Diversity Plus: 3C Assay for Intercellular Adhesion Molecule 1 (ICAM1) Biomarker Activity (AID 2283003); conditions: primary human endothelial cells (HUVEC); actives raise or lower the signal
How it was run: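 ELISA read-out of ICAM-1; HUVEC (primary human), 3C system, 24 h post-dosing; bidirectional fit vs DMSO baseline.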

[18] = BSK_3C_Proliferation: Cell Proliferation Assessment in the BioMAP Diversity Plus: 3C Assay (AID 2283006); conditions: primary human endothelial cells (HUVEC);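 also: potency may reflect either rise or fall in cell number versus DMSO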
How it was run: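 HUVEC, sub-confluent; 48 h chemical exposure; 10% TCA fix, 0.1% SRB stain, A560 total protein. Gain or loss of signal fitted both directions vs DMSO control.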

[19] = ATG_NF_kB_CIS: Attagene CIS-FACTORIAL HepG2 Assay for human Nuclear Factor Kappa B (NF-kB) (AID 2282991); conditions: HepG2 Attagene cis-factorial NF-kB reporter mRNA; actives raise or lower the signal
How it was run: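 HepG2, transient multi-reporter transfection, cis promoter elements (endogenous TFs). 24 h exposure. Total RNA → RT → PCR → 6-FAM label → HpaI → CE. Gain/loss vs DMSO.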

[20] = biological target: human RAR-related Orphan Receptor beta (RORb), RORB (gene 6096) (UniProt Q92753); assay: ATG_RORb_TRANS: Attagene TRANS-FACTORIAL HepG2 Assay for human RAR-related Orphan Receptor beta (RORb) (AID 2283010; active = hit-call score of the fitted dose curve at least 0.9, where 1 is the maximum)
Chain of human RAR-related Orphan Receptor beta (RORb), RORB (gene 6096) (Q92753 whole entry, looked up, the tested form may be a part): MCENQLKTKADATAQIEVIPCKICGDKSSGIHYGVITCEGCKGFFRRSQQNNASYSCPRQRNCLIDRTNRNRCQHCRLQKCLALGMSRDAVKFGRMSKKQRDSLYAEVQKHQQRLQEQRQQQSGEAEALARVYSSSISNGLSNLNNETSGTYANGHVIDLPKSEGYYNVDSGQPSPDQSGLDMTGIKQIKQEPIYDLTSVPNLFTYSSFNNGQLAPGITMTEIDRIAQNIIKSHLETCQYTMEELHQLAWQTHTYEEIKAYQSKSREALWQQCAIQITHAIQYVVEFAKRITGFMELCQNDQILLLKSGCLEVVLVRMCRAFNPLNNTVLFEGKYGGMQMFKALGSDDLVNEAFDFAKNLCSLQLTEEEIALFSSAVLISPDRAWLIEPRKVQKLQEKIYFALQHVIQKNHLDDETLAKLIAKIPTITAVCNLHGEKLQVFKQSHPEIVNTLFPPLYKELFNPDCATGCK
How it was run: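 HepG2, transient MRTU transfection (GAL4-UAS reporters, exogenous NR-Gal4 chimeras); 24 h compound exposure; total RNA → RT-PCR → 6-FAM primer extension → HpaI digest → CE fluorescence. Positive direction vs DMSO baseline.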

Measured: AC50

CC(C)C[C@H]1C(=O)N2CCC[C@H]2[C@]2(O)O[C@](NC(=O)[C@@H]3C=C4c5cccc6[nH]c(Br)c(c56)C[C@H]4N(C)C3)(C(C)C)C(=O)N12
inactive: [2] | [4] | [5] | [6] | [7] | [9]
active: [1] 3.81 µM | [3] 3.7 µM | [8] 0.505 µM

Cc1cccc(C)c1[N+](=O)[O-]
inactive: [1] | [2] | [3] | [4] | [6] | [10] | [8] | [9]

O=C[C@H](O)[C@H](O)[C@H](O)CO
inactive: [1] | [2] | [4] | [11] | [5] | [12] | [6] | [10] | [7] | [9]

CC(=O)[O][Al][O]C(C)=O
inactive: [1] | [2] | [3] | [4] | [8]

O=C1C(c2[nH]c3ccc(S(=O)(=O)O)cc3c2O)=Nc2ccc(S(=O)(=O)O)cc21
inactive: [1] | [2] | [3] | [4] | [11] | [8]

CCCC[n+]1ccccc1
inactive: [1] | [2] | [3] | [4] | [5] | [6] | [10] | [8] | [9]

CC(C)(COC(=O)c1ccccc1)COC(=O)c1ccccc1
active: [13] 11.4 µM | [14] 34 µM | [16] 29.5 µM | [18] 22.2 µM
inactive: [1] | [2] | [4] | [15] | [5] | [12] | [17] | [8]

O=C1OC2(c3cc(Br)c(O)c(Br)c3Oc3c2cc(Br)c(O)c3Br)c2c(Cl)c(Cl)c(Cl)c(Cl)c21
inactive: [1] | [19] | [4] | [11] | [12] | [20]
active: [3] 35.3 µM | [14] 1.86 µM | [15] 4.58 µM | [16] 3.71 µM | [17] 7.39 µM | [18] 8.03 µM | [7] 34.7 µM | [8] 4.84 µM

COC(=O)OC
inactive: [1] | [2] | [4] | [11] | [12] | [8]
